Where “and” joins values, the source holds several entries; their conditions need not be identical. Identical values can stand only once. Values without a mark were called inactive. Records with an inconclusive call do not appear. Where a call stands in place of a potency, no number is given. Calls of active or inactive are those of the source. Unless noted, calls follow the shape of the dose curve; as a rule, active = well fitted curve in the direction sought with a large enough effect; inconclusive = small, poorly fitted or top-dose-only effect, or another doubt; inactive = no such curve, though single readings can be large; an effect the other way counts as inactive or inconclusive.
Legend:
Es-2 = assay: Primary qHTS to identify gynecologic anti-cancer compounds using libraries of approved drugs and bioactive compounds (AID 1345084); details: Gynecologic cancer cell panel viability, ATPlite luminescence, 48 h; series mostly up to 57.5 µM; also: nearly all actives have a fitted effect of over 55% in size; also: potency is read from the fitted curve at half-maximal effect
In short: (§1)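 In this quantitative HTS, cell killing is estimated from loss of ATP-dependent luciferase light. Cells see five compound concentrations over a 48 h exposure.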

HeLa = assay: as above; details: Gynecologic cancer cell panel viability, ATPlite luminescence, 48 h; series mostly up to 57.5 µM
In short: as §1

Hek293T = assay: as above; details: Gynecologic cancer cell panel viability, ATPlite luminescence, 48 h, control line for the selectivity index; series mostly up to 57.5 µM
In short: as §1

JEG-3 = assay: as above; details: Gynecologic cancer cell panel viability, ATPlite luminescence, 48 h; series mostly up to 57.5 µM
In short: as §1

OV90 = assay: as above; details: Gynecologic cancer cell panel viability, ATPlite luminescence, 48 h; series mostly up to 57.5 µM
In short: as §1

PA-1 = assay: as above; details: Gynecologic cancer cell panel viability, ATPlite luminescence, 48 h; series mostly up to 57.5 µM
In short: as §1

SKOV3 = assay: as above; details: Gynecologic cancer cell panel viability, ATPlite luminescence, 48 h; series mostly up to 57.5 µM
In short: as §1

Tov-21-G = assay: as above; details: Gynecologic cancer cell panel viability, ATPlite luminescence, 48 h; series mostly up to 57.5 µM
In short: as §1

Tov112D = assay: as above; details: Gynecologic cancer cell panel viability, ATPlite luminescence, 48 h; series mostly up to 57.5 µM
In short: as §1

[1] = Drug repurposing screens with cells derived from glioblastoma tumor samples (AID 1345199); details: GBM patient neurospheres viability, ATP luminescence, 48 h; also: nearly all actives have a fitted effect of over 40% in size; also: potency is read from the fitted curve at half-maximal effect
In short: (§2)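 Primary testing used CD133+ neurospheres from four GBM patients, seven concentrations, 48 h exposure and ATP-based viability; confirmation added three slower-growing patient lines.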

astro = assay: as above; details: viability, ATP luminescence, 48 h; series mostly up to 45.9 µM
In short: as §2

[2] = molecular target: Nuclear receptor subfamily 1 group I member 2 (Rattus norvegicus) (UniProt Q9R1A7); assay: qHTS assay for small molecule activators of the rat pregnane X receptor (rPXR) signaling pathway (AID 651751; call rule not given here); details: rPXR reporter cells, luciferase (One-Glo), 24 h
[3] = qHTS assay for small molecule activators of the human pregnane X receptor (PXR) signaling pathway (AID 720659; call rule not given here)
[4] = at 45.9 µM (top of the series), tumour line B
[5] = at 45.9 µM (top of the series), tumour line D
[6] = at 108 µM (top of the series), tumour line B
[7] = at 108 µM (top of the series), tumour line D
[8] = at 46 µM (top of the series), tumour line A

Sequence of Nuclear receptor subfamily 1 group I member 2 (Rattus norvegicus) (Q9R1A7 whole entry, looked up): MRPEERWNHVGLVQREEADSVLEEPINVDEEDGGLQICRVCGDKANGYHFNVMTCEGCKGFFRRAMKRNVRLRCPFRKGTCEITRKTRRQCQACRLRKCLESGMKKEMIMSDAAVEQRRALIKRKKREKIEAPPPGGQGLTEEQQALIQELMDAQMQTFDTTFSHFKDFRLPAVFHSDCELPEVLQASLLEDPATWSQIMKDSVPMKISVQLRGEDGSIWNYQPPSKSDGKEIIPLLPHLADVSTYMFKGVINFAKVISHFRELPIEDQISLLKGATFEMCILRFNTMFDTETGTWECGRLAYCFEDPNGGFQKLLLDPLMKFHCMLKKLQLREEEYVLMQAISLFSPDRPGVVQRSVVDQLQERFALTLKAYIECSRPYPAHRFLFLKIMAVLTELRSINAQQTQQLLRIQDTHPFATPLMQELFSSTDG

| Structure (SMILES) | Potency (Es-2) | Potency (HeLa) | Potency (Hek293T) | Potency (JEG-3) | Potency (OV90) | Potency (PA-1) | Potency (SKOV3) | Potency (Tov-21-G) | Potency (Tov112D) | activity, negative = cell killing [1, 4] [%] | activity, negative = cell killing [1, 5] [%] | Potency (astro) | max response [2] | outcome [3] | activity, negative = cell killing [1, 6] [%] | activity, negative = cell killing [1, 7] [%] | Potency ([1]; tumour line A) | activity, negative = cell killing [1, 8] [%] | activity, negative = cell killing ([1]; at 91.6 µM (top of the series), tumour line B) [%] |
| --- | --- | --- | --- | --- | --- | --- | --- | --- | --- | --- | --- | --- | --- | --- | --- | --- | --- | --- | --- |
| COP(=S)(OC)Oc1ccc(S(N)(=O)=O)cc1 | inactive | inactive | inactive | inactive | inactive | inactive | inactive | inactive | inactive | -9.2 | -4.94 | inactive | – | – | – | – | – | – | – |
| Nc1ccc(N)cc1 | inactive | inactive | inactive | inactive | inactive | inactive | inactive | inactive | inactive | -10.5 | -20.4 | inactive | – | – | – | – | – | – | – |
| O=c1n(Cl)c(=O)n(Cl)c(=O)n1Cl | inactive | inactive | inactive | inactive | inactive | inactive | inactive | inactive | inactive | -0.787 | 7.38 | inactive | -5.15% | inactive | – | – | – | – | – |
| COc1ccc(C(=O)N2CCCC2=O)cc1 | inactive | inactive | inactive | inactive | inactive | inactive | inactive | inactive | inactive | -4.07 | -13.6 | inactive | – | – | – | – | – | – | – |
| COc1ccc(OC)c(CC(C)N)c1 (stereo not drawn) | inactive | inactive | inactive | inactive | inactive | inactive | – | inactive | inactive | – | – | inactive | – | – | -6.52 | -16.6 | – | – | – |
| CCOC(=O)NC(C)(C)Cc1ccc(Cl)cc1 | inactive | inactive | inactive | inactive | inactive | inactive | – | inactive | inactive | 0.659 | -16.7 | inactive | – | – | – | – | – | – | – |
| Cc1ncc2n1-c1ccc(Cl)cc1C(c1ccccc1F)=NC2 | inactive | inactive | inactive | inactive | – | inactive | inactive | inactive | inactive | -17.8 | -1.25 | – | – | – | – | – | – | – | – |
| O=C(N[C@H]1N=C(c2ccccc2F)c2cccc3c2N(CC3)C1=O)c1cc2ccccc2[nH]1 | inactive | inactive | inactive | inactive | inactive | inactive | – | inactive | inactive | 9.35 | – | inactive | – | – | – | – | – | – | – |
| COc1cc(C[C@@H](C)N)c(OC)cc1Br | inactive | inactive | inactive | inactive | – | inactive | inactive | inactive | inactive | – | – | inactive | – | – | -21.6 | – | 35.5 µM (active) | – | – |
| CC[C@H]1C[C@@H]2C[C@H]3c4[nH]c5ccc(OC)cc5c4CCN(C2)[C@@H]13 | inactive | inactive | inactive | inactive | 31.6 µM (active) | – | inactive | inactive | inactive | – | – | inactive | – | – | – | – | – | – | – |
| CNC(=O)Oc1cccc2ccccc12 | inactive | inactive | inactive | inactive | – | inactive | inactive | inactive | inactive | – | – | – | 5.05% and 2.44% | – | – | – | 35.5 µM (active) | – | – |
| c1ccc2nc(N3CCNCC3)ccc2c1 | inactive | inactive | inactive | inactive | – | inactive | inactive | inactive | inactive | – | – | 12.6 µM (active) | – | – | – | – | – | – | – |
| CCN(Cc1ccc(Cl)nc1)/C(=C/[N+](=O)[O-])NC | inactive | inactive | inactive | inactive | inactive | inactive | – | inactive | inactive | -9.68 | -5.99 | inactive | – | – | – | – | – | – | – |
| CCCOC(=O)Cc1ccc(OCC(=O)N(CC)CC)c(OC)c1 | inactive | inactive | inactive | inactive | inactive | inactive | – | inactive | inactive | -0.689 | -1.94 | inactive | – | – | – | – | – | -27.4 | – |
| CCOC(=O)c1ncn2c1CN(C)C(=O)c1c(I)cccc1-2 | inactive | inactive | inactive | inactive | inactive | inactive | – | inactive | inactive | – | – | – | – | – | – | – | – | – | – |
| CCCC(C)C1(CC)C(=O)N=C(S)NC1=O (stereo not drawn) | inactive | inactive | inactive | inactive | – | inactive | – | inactive | inactive | -11.2 | -14.3 | inactive | – | – | – | – | – | -28.3 | – |
| CC1Sc2c(C(=O)O)c(=O)c3cc(F)c(N4CCNCC4)cc3n21 (stereo not drawn) | inactive | inactive | inactive | inactive | inactive | inactive | – | inactive | inactive | – | – | – | – | – | – | – | – | – | – |
| C1CN2CCC1CC2 | inactive | inactive | inactive | inactive | 25.1 µM (active) | inactive | – | inactive | inactive | – | – | – | – | – | – | – | – | – | – |
| CCc1cc(OC)c(C[C@H](C)N)cc1OC | inactive | inactive | inactive | inactive | – | inactive | inactive | inactive | inactive | – | – | inactive | – | – | -24.5 | -14.6 | 31.6 µM (active) | – | – |
| CC(C)=CCN1CC[C@@]2(C)c3cc(O)ccc3C[C@@H]1[C@@H]2C | 28.2 µM (active) | inactive | inactive | inactive | – | inactive | inactive | inactive | inactive | – | – | inactive | – | – | – | – | 25.1 µM (active) | – | -12.8 |
| COc1cc(CC(C)N)cc2c1OCO2 (stereo not drawn) | inactive | inactive | inactive | inactive | inactive | inactive | – | inactive | inactive | – | – | inactive | – | – | -12.8 | – | 35.5 µM (active) | – | – |
| ClC1=C(Cl)C2(Cl)C(CBr)CC1(Cl)C2(Cl)Cl (stereo not drawn) | inactive | inactive | inactive | inactive | inactive | inactive | inactive | inactive | inactive | – | – | inactive | – | – | – | – | – | – | – |

From PubChem BioAssay (NCATS)
